# Compound activity (PubChem BioAssay)
# Hits are enriched below; roughly 6.5% of the tested compounds scored in any of these assays.
# VACV Venus inh: qHTS for Stage-Specific Inhibitors of Vaccinia Orthopoxvirus: Venus Reporter Primary qHTS | Vaccinia virus Venus reporter expression, fluorescence | Potency, µM (highest dose often 36.5 µM), inactives show at the highest dose activity change, negative = inhibition, hits mostly inhibitors | hit rate 0.46% among 330,000 | AID 720580, 2013; calls by dose curve; tested in A549 cells; also: potency is read from the fitted curve at half-maximal effect; nearly all actives have a fitted effect of over 30% in size
# Vaccinia mCherry: qHTS for Stage-Specific Inhibitors of Vaccinia Orthopoxvirus: mCherry Reporter Primary qHTS; Vaccinia virus mCherry reporter infection, fluorescence; Potency, µM (titrated, usually from 36.5 µM), for the others: at the top dose activity change, negative = inhibition, most hits filed as inhibitors; hit rate 0.63% among 310,000; AID 720579, 2013; calls by dose curve; tested in A549 cells; also: potency is read from the fitted curve at half-maximal effect; nearly all actives have a fitted effect of over 35% in size
# LASV entry inh: qHTS for Inhibitors of binding or entry into cells for Lassa Virus; Lassa virus pseudotype entry inhibition, cell reporter; Potency, µM (doses to about 37.9 µM), inactives show at the top dose activity change, negative = inhibition, most hits filed as inhibitors; hit rate 1.2% among 300,000; AID 540256, 2011; calls by dose curve; tested in HEK293 cells; also: potency is read from the fitted curve at half-maximal effect; nearly all actives have a fitted effect of over 50% in size
# MARV entry inh: qHTS for inhibitors of binding or entry into cells for Marburg Virus; AID 540276, 2011; hit rate 1.8% among 300,000; Marburg virus pseudotyped entry inhibition, cell reporter; Potency, µM (titrated, usually from 37.8 µM), inactives show at the highest dose activity change, negative = inhibition, actives largely listed as inhibitors; calls by dose curve; tested in HEK293 cells; also: potency is read from the fitted curve at half-maximal effect
# FMDV inh: High Throughput Screening for Foot and Mouth Disease Virus Antivirals | FMDV antiviral cell-based qHTS | Potency, µM (series often up to 57.9 µM), for inactives: at the top dose activity change, negative = inhibition, hits mostly inhibitors | hit rate 1.2% among 410,000 | AID 1159524, 2015; calls by dose curve; tested in HEK293T cells; also: read-out not given here; potency is read from the fitted curve at half-maximal effect; nearly all actives have a fitted effect of over 45% in size
# HCMV inh: qHTS Assay for inhibitors of the human cytomegalovirus (HCMV). activity change, negative = inhibition, % at 57.5 µM. hit rate 4.5% among 410,000. AID 1259415, 2018. HFF cells, HCMV-luciferase reporter, 72 h; active compounds read low; in the data active = activity change below about -60%; inconclusive = no clear call, values can overlap the other calls; inactive = above about -39%
#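 Two-dose cell screen: HFF monolayers treated with compounds and infected with luciferase-expressing HCMV at 1 PFU/cell, 72 h at 37C, then lysed for luciferase measurement.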
# * hit, by the source's call; i = inactive; ? = inconclusive; / = not tested or not shown; [ ] = dose if it differs, or a comment. % is scaled to controls: 0 for no effect and ±100 for the full control effect.
SMILES,VACV Venus inh,Vaccinia mCherry,LASV entry inh,MARV entry inh,FMDV inh,HCMV inh
O=C(C1CCN(c2nnc(N3CCCC3=O)s2)CC1)N1CCN(c2cccc(C(F)(F)F)c2)CC1,/,/,/,/,-16%,-79*
CC(=O)Nc1c(C)nn(-c2ccccc2)c1N1CCC(C(=O)Nc2ccc(F)cc2Cl)CC1,0%[7.34 µM],-8%[7.34 µM],6%[46.1 µM],/,-6%,33
COc1ccc(NC(=O)C2=CC(c3ccc(C)cc3)=NS(=O)(=O)N2C)cc1OC,-11%,i,/,/,?,-62*
Cc1cc(O)c(C(=O)/C=C/c2ccccc2Br)c(=O)o1,6%,i,?,14%[46.1 µM],11µM*,-87*
CC(C)(C)c1ccc(C(=O)NNc2ncnc3c2cnn3-c2ccc(Cl)cc2)cc1,-8%,-19%,?,/,-13%,-36
Cc1cc(NC(=O)c2cc(-c3cccnc3)nc3c(C)c(C)ccc23)no1,-7%,/,-15%,?,?,-64*
O=C(Nc1ccc(NC(=S)NC(=O)C(c2ccccc2)c2ccccc2)cc1)c1ccccc1,?,?,?,?,?,-66*
Cc1cccc(NC(=O)c2nc[nH]c2C(=O)Nc2cc(Br)ccc2F)c1,?,-17%,/,/,-17%,-88*
CCCCN(C)C(=O)Cn1c(SCC(=O)Nc2ccc(C)c(C)c2)nc2ccccc21,-9%,-16%,?,/,-4%,-25
COc1ccc(C(C[N+](=O)[O-])c2c(C)cc3ccccn23)c(OC)c1 (stereo not given),5%,2%,/,?,?,24
COc1ccccc1CNC(=O)CCCn1c(=O)c2ccccc2n(Cc2ccc(C)cc2)c1=O,-13%,-16%,21%[46.1 µM],-3%[46.1 µM],-10%,7
CCOC(=O)CCN(c1ccccc1)S(=O)(=O)c1cc(-c2cc(C)no2)ccc1C,-7%,0%,-30%[46.1 µM],/,-11%,-11
CC1(c2ccc(Cl)cc2)CC(C)(C)N(C(=O)c2cccc(F)c2)c2ccccc21 (stereo not given),-14%,-14%,-14%[46.1 µM],/,-6%,-65*
O=C(CCS(=O)(=O)c1nc(-c2cccs2)cc(C(F)(F)F)n1)Nc1ccc(F)c(Cl)c1,-16%[7.34 µM],-23%[7.34 µM],?,27%[46.1 µM],35µM*,-99*
Clc1ccc2c(c1)C1OCCC1C(c1ccco1)N2 (stereo not given),-16%,?,0%,-14%,10%,152
COc1cc(C(=O)c2cc3c(cc2C)OCO3)cc(OC)c1OC,?,-1%,/,/,-7%,-68*
O=C(Cc1cccs1)NCCSc1c(-c2ccc(Cl)cc2)[nH]c2ccccc12,13µM*,11µM*,16µM*,?,22µM*,?
CSCSC1=C(C#N)C(c2ccc(Cl)cc2)C(C(C)=O)=C(C)N1 (stereo not given),/,/,/,1%,/,/
CC(=O)c1ccc(NC(=O)Nc2ccc3snnc3c2)cc1,-10%,-13%,?,5%[46.1 µM],30%,53
O=C(C1CCN(S(=O)(=O)c2cccc3nonc23)CC1)N1CCN(c2cccc(Cl)c2)CC1,-7%,-12%,?,/,-13%,-34
CC1CCC(C(C)C)C(OC(=O)Cn2c(-c3ccc(Br)cc3)[n+](C)c3ccccc32)C1 (stereo not given),13µM*,11µM*,?,?,?,-99*
COC(=O)c1c(C(=O)OC)c(-c2ccc(OC)cc2)n2c1CS(=O)(=O)C2,/,/,/,/,-1%,-74*
C=CCn1c(SCC)nc2ccccc2c1=O,-14%,14%,/,/,/,/
Oc1c(I)cc(I)c2cccnc12,?,-26%,-9%,3%,-22%,-100*
Cc1cccc(NC(=O)CN2CCN(C(=O)CNC(=O)c3ccc(-c4ccccc4)cc3)CC2)c1C,?,-11%,/,/,20µM*,?
SMILES,VACV Venus inh,Vaccinia mCherry,LASV entry inh,MARV entry inh,FMDV inh,HCMV inh
CCCCCCCCSC1=CC(=O)C(OC)=C(OC)C1=O,-8%,-7%,/,/,18µM*,-87*
CCOc1ccccc1N(CC(=O)Nc1ccccc1)S(=O)(=O)c1ccccc1,/,/,/,/,10%,-98*
CCC(=O)Nc1ccccc1-c1nc2ccccc2n(C(C)C(=O)Nc2ccc(OC)cc2)c1=O (stereo not given),-3%,-1%,-25%[46.1 µM],-25%[46.1 µM],39%,5
Nc1c(-c2ccccc2)cnn1-c1cccc(C(F)(F)F)c1,-27%,/,18%,13%,23%,-106*
O=C(NCCc1nnc2n1CCN(Cc1ccsc1)CC2)c1ccc(F)cc1,-7%,-20%,/,/,-8%,/
Fc1ccc(/C=C2\CCCC3=C2Nc2ncnn2C3c2ccc(F)cc2)cc1 (stereo not given),18µM*,?,?,?,?,18
CN(Cc1cnc2nc(N)nc(N)c2n1)c1ccc(C(=O)NC(CCC(=O)O)C(=O)O)cc1C(F)(F)F (stereo not given),1.1µM*,0.32µM*,?,-67%,-29%,-97*
COc1cccc(CN(C)C(=O)c2cccc(S(=O)(=O)N3CCN(Cc4ccccc4)CC3)c2)c1OC,-22%,-8%,?,?,?,-74*
O=[N+]([O-])C1C(c2ccccc2)C12c1ccccc1-c1ccccc12 (stereo not given),?,?,/,/,14µM*,/
O=C1CCc2cc(S(=O)(=O)NC(C(=O)Nc3ccc(F)cc3)c3ccccc3)ccc2N1 (stereo not given),7%,-4%,10%[46.1 µM],-14%[46.1 µM],-15%,-15
CC1=CC(C)(C)Nc2ccc(OC(=O)C(Cc3ccccc3)N3C(=O)c4ccccc4C3=O)cc21 (stereo not given),-1%,/,5µM*,14%[46.1 µM],0%,?
Cc1cc(SCC(=O)Nc2nsc(-c3ccc(C(C)(C)C)cc3)n2)nc2ccccc12,-5%[7.34 µM],-1%[7.34 µM],-23%[46.1 µM],23%[46.1 µM],10%,289
COc1cc(-c2c(OC)cccc2OC)cc2c1OCCN(Cc1cn[nH]c1-c1ccc(Cl)cc1)C2,0%,-4%,/,/,-1%,/
O=[N+]([O-])c1cccc(-c2ccc(/C=N/NC(=S)Nc3cccc(F)c3)o2)c1,-16%,-6%,-2%,-6%,?,?
CCN(CC)c1cc(C)c2cc(NC(=O)c3cccc(OC)c3OC)ccc2n1,-21%,-22%,15%[46.1 µM],-3%[46.1 µM],-25%,?
O=C1CN(C(=O)COc2ccc(Cl)cc2Cl)C(c2ccc(F)cc2)c2cc(F)ccc2N1 (stereo not given),-11%,-13%,?,?,-19%,17
c1ccc2c(c1)OCC(c1csc3ncnc(N4CCOCC4)c13)O2 (stereo not given),-18%,i,20%,5%,/,-60*
O=C(NS(=O)(=O)Oc1ccc(Cl)cc1)OC[C@@H]1CCCN2CCCC[C@H]12,-5%,-10%,1%,2%,-15%,?
Cc1nn(CC(=O)Nc2c(C)n(C)n(-c3ccccc3)c2=O)c(C)c1[N+](=O)[O-],-9%,-1%,26%,5%,-16%,-10
COc1cccc2sc(N3CCN(C(=O)c4ccco4)CC3)nc12,-16%,i,5%,-8%,7%,-1
CCN(CC)c1ccc(/C=N/NC(=S)NCc2ccco2)cc1,-22%,?,2.1µM*,?,?,?
C=CCOC(=O)C(C(C)=O)[C@@H](NC(=O)OC)c1ccc(F)cc1 (stereo not given in full),/,/,/,20%[14.2 µM],/,/
